The values below come from PubChem BioAssay (EPA / NIEHS).

Activity calls are given as the source filed them. How the source made its calls: active means hit-call score of the fitted dose curve at least 0.9, where 1 is the maximum; inactive means score below 0.9.

What all share (conditions): mRNA level, 48 h; actives raise or lower the signal
Read-out in assay [1]: Broad substrate specificity ATP-binding cassette transporter ABCG2 (Homo sapiens) (UniProt Q9UNQ0)
Description: LTEA_HepaRG_ABCG2: Life Technologies and Expression Analysis (LTEA) Assay for ABC Transporter (ABCG2) using HepaRG (AID 2283465). Put shortly:
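Differentiated HepaRG cells were exposed for 48 h in serum-free induction medium to 8 half-log concentrations, top 100 uM, in 0.5% DMSO. ABCG2 mRNA was measured by qRT-PCR, normalized to ACTB, GAPDH and POLR2A, with bidirectional fitting versus DMSO.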

Read-out in assay [2]: Peroxisomal acyl-coenzyme A oxidase 1 (ACOX1) gene, ACOX1 (gene 51)
Description: LTEA_HepaRG_ACOX1: Life Technologies and Expression Analysis (LTEA) Assay for Peroxisomal acyl-coenzyme A oxidase 1 (ACOX1) gene using HepaRG (AID 2283467). A digest of the protocol: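 HepaRG cells, plated 48 h then switched to serum-free induction medium, were exposed in duplicate for 48 h to 8-point half-log concentrations up to 100 uM in 0.5% DMSO. ACOX1 mRNA was measured by qRT-PCR, normalized to ACTB/GAPDH/POLR2A, and fitted bidirectionally versus DMSO.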

Read-out in assay [3]: Alkaline Phosphatase, Placental (ALPP) gene, ALPP (gene 250)
Description: LTEA_HepaRG_ALPP: Life Technologies and Expression Analysis (LTEA) Assay for Alkaline Phosphatase, Placental (ALPP) gene using HepaRG (AID 2283468). A digest of the protocol: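 HepaRG cells plated 48 h, then exposed in duplicate for 48 h in serum-free induction medium to 8-point half-log series from 100 uM in 0.5% DMSO. ALPP mRNA by TaqMan qRT-PCR, normalized to ACTB/GAPDH/POLR2A; bidirectional fit versus DMSO.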

Read-out in assay [4]: Bcl-2 (BAD) gene, BAD (gene 572)
Description: LTEA_HepaRG_BAD: Life Technologies and Expression Analysis (LTEA) Assay for Bcl-2 (BAD) gene using HepaRG (AID 2283469). Put shortly: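 Differentiated HepaRG cells were exposed in duplicate in 0.5% DMSO for 48 h to eight-point half-log concentrations up to 100 uM. BAD mRNA was measured by Fluidigm TaqMan qRT-PCR, normalized to ACTB, GAPDH and POLR2A, and fitted bidirectionally against DMSO.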

Read-out in assay [5]: Bcl-2 (BAX) gene, BAX (gene 581)
Description: LTEA_HepaRG_BAX: Life Technologies and Expression Analysis (LTEA) Assay for Bcl-2 (BAX) gene using HepaRG (AID 2283470). A digest of the protocol:
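HepaRG (human liver), 48 h exposure, duplicate wells. 8-pt curve, half-log from 100 uM, 0.5% DMSO. BAX transcript by TaqMan qRT-PCR; ACTB/GAPDH/POLR2A normalization; gain or loss vs DMSO baseline.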

Read-out in assay [6]: adenosine kinase (ADK) gene, ADK (gene 132)
Description: LTEA_HepaRG_ADK: Life Technologies and Expression Analysis (LTEA) Assay for adenosine kinase (ADK) gene using HepaRG (AID 2283471). A digest of the protocol:
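HepaRG (human liver), 48 h chemical exposure, 8-pt half-log series, top 100 uM, 0.5% DMSO vehicle. Readout: ADK mRNA by qRT-PCR vs housekeeping genes; bidirectional curve fit relative to DMSO baseline.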

Read-out in assay [7]: Alpha-fetoprotein (AFP) gene, AFP (gene 174)
The assay can be described thus: LTEA_HepaRG_AFP: Life Technologies and Expression Analysis (LTEA) Assay for Alpha-fetoprotein (AFP) gene using HepaRG (AID 2283472). Put shortly:
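HepaRG, single lot; 48 h post-plating -> serum-free induction medium; cpd 8-pt, 100 uM top, half-log, 0.5% DMSO, duplicate, 48 h. RNA -> qRT-PCR AFP, norm ACTB/GAPDH/POLR2A. Bidirectional fit vs DMSO.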

Read-out in assay [8]: Apoptosis regulator Bcl-2 (Homo sapiens) (UniProt P10415)
Description: LTEA_HepaRG_BCL2: Life Technologies and Expression Analysis (LTEA) Assay for Bcl-2 gene using HepaRG (AID 2283475). Put shortly:
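HepaRG, plated 48 h then switched to serum-free induction medium; dosed 48 h, 8 conc. (max 100 uM, half-log steps), duplicate, 0.5% DMSO. Lysis in RLT, RNA isolated, TaqMan qRT-PCR for BCL2; ACTB/GAPDH/POLR2A normalisation; bidirectional fit vs DMSO.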

Read-out in assay [9]: Bcl-2 (BID) gene, BID (gene 637)
The assay can be described thus: LTEA_HepaRG_BID: Life Technologies and Expression Analysis (LTEA) Assay for Bcl-2 (BID) gene using HepaRG (AID 2283476). A digest of the protocol: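 Transcript levels of BID, measured by qRT-PCR and normalized to three housekeeping genes, were fitted bidirectionally against DMSO controls. Cells were HepaRG, dosed 48 h at up to 100 uM.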

Read-out in a further assay: Caspase-3 (Homo sapiens) (UniProt P42574)
The assay can be described thus: LTEA_HepaRG_CASP3: Life Technologies and Expression Analysis (LTEA) Assay for cysteine-aspartic acid protease (CASP3) using HepaRG (AID 2283477). A digest of the protocol:
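Differentiated HepaRG cells, plated 48 h, were treated in duplicate in serum-free induction medium for 48 h with eight half-log concentrations up to 100 uM in 0.5% DMSO. CASP3 mRNA measured by qRT-PCR, normalized to ACTB, GAPDH, POLR2A.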

Read-out in assay [10]: Cytochrome P450 (CYP24A1), CYP24A1 (gene 1591)
Description: LTEA_HepaRG_CYP24A1: Life Technologies and Expression Analysis (LTEA) Assay for Cytochrome P450 (CYP24A1) using HepaRG (AID 2283478). Put shortly:
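HepaRG cells plated 48 h, then exposed in duplicate in serum-free induction medium for 48 h to 8-point half-log series from 100 uM in 0.5% DMSO. CYP24A1 mRNA by Fluidigm qRT-PCR, normalized to ACTB, GAPDH, POLR2A; bidirectional fit versus DMSO.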

Read-out in assay [11]: Cytochrome P450 (CYP1A2), CYP1A2 (gene 1544)
Description: LTEA_HepaRG_CYP1A2: Life Technologies and Expression Analysis (LTEA) Assay for Cytochrome P450 (CYP1A2) using HepaRG (AID 2283479). A digest of the protocol: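 Differentiated human HepaRG cells in serum-free induction medium exposed 48 hours in duplicate to 8 half-log concentrations from 100 uM, 0.5% DMSO. CYP1A2 mRNA quantified by qRT-PCR, normalized to ACTB, GAPDH and POLR2A; bidirectional fitting versus DMSO.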

Read-out in assay [12]: cysteine-aspartic acid protease (CASP8), CASP8 (gene 841)
Description: LTEA_HepaRG_CASP8: Life Technologies and Expression Analysis (LTEA) Assay for cysteine-aspartic acid protease (CASP8) using HepaRG (AID 2283480). A digest of the protocol: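 Differentiated HepaRG cells in serum-free induction medium, 48 h exposure, eight-point half-log series from 100 uM in 0.5% DMSO, duplicates. CASP8 mRNA by qRT-PCR, normalized to ACTB, GAPDH, POLR2A; bidirectional fit versus DMSO.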

Read-out in assay [13]: Cytochrome P450 (CYP2B6), CYP2B6 (gene 1555)
The assay can be described thus: LTEA_HepaRG_CYP2B6: Life Technologies and Expression Analysis (LTEA) Assay for Cytochrome P450 (CYP2B6) using HepaRG (AID 2283481). A digest of the protocol:
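Differentiated human HepaRG cells in serum-free induction medium, dosed in duplicate for 48 h over 8 half-log concentrations topping at 100 uM (0.5% DMSO). CYP2B6 mRNA measured by TaqMan qRT-PCR, normalized to ACTB, GAPDH, POLR2A; bidirectional fit versus DMSO.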

Read-out in assay [14]: Cytochrome P450 2C19 (Homo sapiens) (UniProt P33261)
The assay can be described thus: LTEA_HepaRG_CYP2C19: Life Technologies and Expression Analysis (LTEA) Assay for CYP2C19 using HepaRG (AID 2283482). A digest of the protocol:
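Differentiated HepaRG cells in serum-free induction medium exposed 48 h in duplicate, 8 concentrations from 100 uM by half-log steps in 0.5% DMSO. CYP2C19 mRNA measured by TaqMan qRT-PCR, normalized to ACTB, GAPDH, POLR2A. Bidirectional fit versus DMSO.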

Read-out in a further assay: CYP2C8 (gene 1558)
Description: LTEA_HepaRG_CYP2C8: Life Technologies and Expression Analysis (LTEA) Assay for CYP2C8 using HepaRG (AID 2283483). A digest of the protocol: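 Differentiated HepaRG cells in serum-free induction medium exposed 48 h in duplicate to 8 half-log concentrations from 100 uM in 0.5% DMSO. CYP2C8 mRNA by qRT-PCR normalized to ACTB, GAPDH, POLR2A; bidirectional fit versus DMSO.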

Read-out in another assay: CYP2C9 (gene 1559)
Description: LTEA_HepaRG_CYP2C9: Life Technologies and Expression Analysis (LTEA) Assay for CYP2C9 using HepaRG (AID 2283484). A digest of the protocol:
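Differentiated human HepaRG cells in serum-free induction medium were exposed 48 h to chemicals in 8-point half-log series from 100 uM (0.5% DMSO), in duplicate. CYP2C9 mRNA was measured by qRT-PCR, normalized to ACTB/GAPDH/POLR2A, with bidirectional fitting versus DMSO.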

Read-out in assay [15]: Apolipoprotein A-V (APOA5) gene, APOA5 (gene 116519)
Description: LTEA_HepaRG_APOA5: Life Technologies and Expression Analysis (LTEA) Assay for Apolipoprotein A-V (APOA5) gene using HepaRG (AID 2283474). A digest of the protocol: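 Differentiated HepaRG cells in serum-free induction medium, exposed 48 h in duplicate to eight half-log concentrations topping at 100 uM (0.5% DMSO). APOA5 mRNA by Fluidigm TaqMan qRT-PCR, normalized to ACTB, GAPDH and POLR2A; bidirectional fit versus DMSO.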

Apoptosis regulator Bcl-2 (Homo sapiens), sequence (P10415 whole entry, looked up): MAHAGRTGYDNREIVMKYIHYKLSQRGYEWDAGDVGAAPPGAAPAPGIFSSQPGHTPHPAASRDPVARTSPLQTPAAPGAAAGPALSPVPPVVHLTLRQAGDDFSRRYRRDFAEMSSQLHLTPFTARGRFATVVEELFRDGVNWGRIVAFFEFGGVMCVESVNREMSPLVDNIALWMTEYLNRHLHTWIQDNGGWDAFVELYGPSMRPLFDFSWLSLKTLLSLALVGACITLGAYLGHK
Cytochrome P450 2C19 (Homo sapiens), sequence (P33261 whole entry, looked up): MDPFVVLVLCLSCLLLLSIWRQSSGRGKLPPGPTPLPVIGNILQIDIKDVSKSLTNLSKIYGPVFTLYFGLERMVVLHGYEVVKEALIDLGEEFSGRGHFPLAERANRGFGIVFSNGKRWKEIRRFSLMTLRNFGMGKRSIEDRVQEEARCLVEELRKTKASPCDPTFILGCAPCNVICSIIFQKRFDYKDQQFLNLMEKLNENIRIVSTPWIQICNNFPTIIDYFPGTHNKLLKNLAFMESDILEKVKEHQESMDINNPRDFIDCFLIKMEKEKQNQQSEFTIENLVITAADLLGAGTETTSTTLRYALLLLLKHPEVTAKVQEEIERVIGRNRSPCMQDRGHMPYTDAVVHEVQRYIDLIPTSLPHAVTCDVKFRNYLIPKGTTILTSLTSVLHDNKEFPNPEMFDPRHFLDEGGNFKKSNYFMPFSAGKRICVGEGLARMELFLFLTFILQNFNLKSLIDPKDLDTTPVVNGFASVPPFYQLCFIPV
Caspase-3 (Homo sapiens), sequence (P42574 whole entry, looked up): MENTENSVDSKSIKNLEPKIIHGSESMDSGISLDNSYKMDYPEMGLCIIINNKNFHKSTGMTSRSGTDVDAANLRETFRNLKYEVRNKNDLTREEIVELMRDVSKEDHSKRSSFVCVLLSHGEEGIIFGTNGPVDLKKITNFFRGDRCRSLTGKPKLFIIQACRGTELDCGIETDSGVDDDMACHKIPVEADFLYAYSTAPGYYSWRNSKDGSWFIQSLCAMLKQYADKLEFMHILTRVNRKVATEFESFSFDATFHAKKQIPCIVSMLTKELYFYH
Broad substrate specificity ATP-binding cassette transporter ABCG2 (Homo sapiens), sequence (Q9UNQ0 whole entry, looked up): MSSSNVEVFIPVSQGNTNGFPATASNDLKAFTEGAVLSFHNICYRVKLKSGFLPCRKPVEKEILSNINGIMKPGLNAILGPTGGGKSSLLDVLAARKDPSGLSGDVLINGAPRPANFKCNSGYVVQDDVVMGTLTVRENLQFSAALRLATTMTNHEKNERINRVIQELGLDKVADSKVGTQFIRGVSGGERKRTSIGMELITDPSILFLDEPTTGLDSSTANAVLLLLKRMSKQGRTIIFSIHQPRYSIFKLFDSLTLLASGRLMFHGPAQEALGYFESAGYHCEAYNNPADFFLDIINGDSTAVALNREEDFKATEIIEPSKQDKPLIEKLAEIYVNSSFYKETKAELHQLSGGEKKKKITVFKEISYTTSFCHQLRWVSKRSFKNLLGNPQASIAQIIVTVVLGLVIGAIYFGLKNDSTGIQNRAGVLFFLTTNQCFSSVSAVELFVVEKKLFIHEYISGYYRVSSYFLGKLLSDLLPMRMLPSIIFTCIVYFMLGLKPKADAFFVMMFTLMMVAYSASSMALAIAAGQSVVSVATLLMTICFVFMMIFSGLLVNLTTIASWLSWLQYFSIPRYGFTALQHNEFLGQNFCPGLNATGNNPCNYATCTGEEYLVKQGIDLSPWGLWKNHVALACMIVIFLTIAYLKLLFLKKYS

For `COC(=O)C=C(C)OP(=O)(OC)OC`, the compound was classed as inactive in assay [1], in [2], in assay [3], in [4], in assay [5] and in assay [6]. In addition, the result (in assay [7]; in [8]; in assay [9]; with Caspase-3 (Homo sapiens); in assay [10]; in assay [11]) was inactive. For the same compound, the compound was classed as inactive (in assay [12]; in [13]; in assay [14]; with CYP2C8 (gene 1558); with CYP2C9 (gene 1559)).
The term AC50 denotes the concentration giving half of the maximal activity seen. For the compound `CCOc1cc(Oc2ccc(C(F)(F)F)cc2Cl)ccc1[N+](=O)[O-]`, the AC50 in assay [2] was 50 µM (active); in [3], 40.3 µM (active); in assay [7], 39.1 µM (active); in assay [15], 30.8 µM (active); in [8], 33.5 µM (active); in assay [11], 5.27 µM (active). Moreover, the AC50 in assay [13] is 34.4 µM (active); in assay [14], 69.3 µM (active); in the assay with CYP2C8 (gene 1558), 74.2 µM (active); in the assay with CYP2C9 (gene 1559), 35.7 µM (active). Further, the outcome (in assay [4]; in assay [5]; in [6]; in [9]; in the assay with Caspase-3 (Homo sapiens); in [10]) was inactive. For the same compound, the call in assay [12] was inactive.
With `Oc1ccccc1-c1ccccc1`, the result in assay [2], in assay [3], in assay [4], in assay [5], in assay [6] and in [7] was inactive. In addition, the compound was called inactive (in assay [8]; in [9]; in the assay with Caspase-3 (Homo sapiens); in assay [10]; in assay [11]; in assay [12]). Further, the compound was classed as inactive (in assay [13]; in assay [14]; with CYP2C8 (gene 1558); in the assay with CYP2C9 (gene 1559)).
